Experimental data from PubChem BioAssay (NCI).
This is part of a sample that, as a whole, favours compounds with a hit. Of some 83,000 tested, about 20% had one in any assay.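 Growth was measured after 48 h exposure to one concentration of compound in 96-well plates. Values under 10 count as active.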 Unmarked numbers belong to inactive results. Activity calls are given as the source filed them.

Columns and labels:
Assay in all cases: NCI-60 one-dose screen, 48 h (100 = growth as untreated, 0 = no growth, -100 = all killed)
SR leukemia = conditions: 10 µM unless noted
RPMI-8226 leukemia = conditions: 10 µM unless noted
OVCAR-8 ovarian = conditions: 10 µM unless noted
OVCAR-5 ovarian = conditions: 10 µM unless noted
OVCAR-4 ovarian = conditions: 10 µM unless noted
SK-OV-3 ovarian = conditions: 10 µM unless noted
IGROV1 ovarian = conditions: 10 µM unless noted
OVCAR-3 ovarian = conditions: 10 µM unless noted
NCI/ADR-RES ovarian = conditions: 10 µM unless noted
T-47D breast = conditions: 10 µM unless noted
BT-549 breast = conditions: 10 µM unless noted
MDA-MB-435 melanoma = conditions: 10 µM unless noted
SW-620 colon = conditions: 10 µM unless noted
MCF7 breast = conditions: 10 µM unless noted
HCT-116 colon = conditions: 10 µM unless noted
HCC-2998 colon = conditions: 10 µM
KM12 colon = conditions: 10 µM unless noted

| SMILES | growth (SR leukemia) | growth (RPMI-8226 leukemia) | growth (OVCAR-8 ovarian) | growth (OVCAR-5 ovarian) | growth (OVCAR-4 ovarian) | growth (SK-OV-3 ovarian) | growth (IGROV1 ovarian) | growth (OVCAR-3 ovarian) | growth (NCI/ADR-RES ovarian) | growth (T-47D breast) | growth (BT-549 breast) | growth (MDA-MB-435 melanoma) | growth (SW-620 colon) | growth (MCF7 breast) | growth (HCT-116 colon) | growth (HCC-2998 colon) | growth (KM12 colon) |
| --- | --- | --- | --- | --- | --- | --- | --- | --- | --- | --- | --- | --- | --- | --- | --- | --- | --- |
| Cc1cc(Nc2cc(N3CCN(C)CC3)nc(Sc3ccc(NC(=O)C4CC4)cc3)n2)n[nH]1 | 16.7% | 44.8% | 38.6% | 29% | 77% | 27.6% | 30.7% | 61.5% | 73.8% | 33.1% | 23.5% | 27.6% | 19.3% | 28.5% | 18.3% | 33.9% | 6.38% (active) |
| O=C(Cn1ccnc1)Nc1ccc(-c2nc3ccccc3s2)cc1 | 36.5% | 52% | 80.3% | 104% | 34.8% | 87.8% | 68.9% | 62.2% | 88.2% | 51.4% | 65.1% | 81.6% | 99.8% | 61.3% | 68.2% | 94.9% | 84.4% |
| COc1ccc(S(=O)(=O)N(C(C)=O)c2ccccc2/C=C/c2cc[n+]([O-])cc2)cc1 | 16.4% | 22.2% | 14.9% | 35.4% | 42.4% | 6.17% (active) | 24.5% | 28.2% | 17.5% | 27.2% | 16.2% | -50.8% (active) | 23.6% | 15.2% | 5.12% (active) | 8.66% (active) | 14% |
| Cc1ccc(NC(=O)Nc2ccc(Nc3ncnc4sc5c(c34)CCOC5)cc2)cc1Cl | 89% | 105% | 91.9% | 114% | 121% | 73.4% | 99.1% | 102% | 106% | 58.5% | 101% | 103% | 133% | 82.8% | 101% | 112% | 105% |
| N#CC[C@H](C1CCCC1)n1cc(-c2ncnc3[nH]ccc23)cn1 | 2.14% (active) | 81.2% | 64.4% | 50.1% | 81.5% | 38.4% | 38% | 83% | 87.9% | 72% | 77.9% | 69.8% | 73.2% | 41.5% | 39.4% | 85.8% | 19.1% |
| CC/C(=C(\c1ccc(OCCN2CCCCCCC2)cc1)c1ccc(OC(=O)C2CCCCC2)cc1)c1ccc(Cl)cc1 | 78.5% | 107% | 100% | 89.9% | 108% | 111% | 103% | 99.1% | 105% | 77.4% | 116% | 99.8% | 95.5% | 48.5% | 87.3% | 109% | 97.1% |
| Cc1cc(Oc2ccccc2)ccc1Nc1ncnc2ccc(-c3cnc(Cl)c(NS(C)(=O)=O)c3)cc12 | 14.2% | 7.65% (active) | 40.4% | 10.8% | 40.1% | -26.3% (active) | -23.5% (active) | 11.7% | 54.6% | -22.4% (active) | -0.502% (active) | 17.9% | 38.8% | 9.35% (active) | 22.9% | 25.7% | 34.5% |
| C[C@@H]1COC(Nc2ccc3ncnc(Nc4ccc(OCc5nccs5)c(Cl)c4)c3c2)=N1 | 17.6% | 18.8% | 10.4% | 59.6% | 25.3% | -3.87% (active) | 0.932% (active) | 31.7% | 9.99% (active) | -17.5% (active) | 1.81% (active) | 50.1% | 76.8% | 45.1% | 30.1% | 46.9% | 18.5% |
| Cc1cccc(NC(=O)[C@@H]2c3ccccc3C(=O)N(c3ccc(Cl)cc3)[C@H]2c2ccc(Cl)cc2)n1 | 34.5% | 24.5% | 51.2% | 78.7% | 45.1% | 55.1% | 73.5% | 61.8% | 47.8% | 41.6% | 63.3% | 46.6% | 40.6% | 40.9% | 26.2% | 50.6% | 34.5% |
| NC(=O)Nc1cc(-c2cccc(F)c2)sc1C(=O)N[C@H]1CCCNC1 | -6.47% (active) | 6.16% (active) | -15.2% (active) | 2.28% (active) | 25.5% | -46.4% (active) | -50.5% (active) | -1.15% (active) | 10% | 15.1% | -60.9% (active) | -25.8% (active) | -7.1% (active) | 14.3% | -9.03% (active) | -34.6% (active) | 1.83% (active) |
| Cc1ccc(C(=O)Nc2ccc(CN3CCN(C)CC3)c(C(F)(F)F)c2)cc1C#Cc1cnc2cccnn12 | -28.2% (active) | -45.5% (active) | -95.8% (active) | -81.9% (active) | -76.2% (active) | -94% (active) | -65.5% (active) | -95.9% (active) | -49.1% (active) | -70.9% (active) | -97.7% (active) | -98.2% (active) | -87.6% (active) | -74.1% (active) | -85.3% (active) | -91.8% (active) | -91.3% (active) |
| CO[C@H](C(=O)N[C@@H](CCCCNC(=O)OCc1ccccc1)C(=O)OC(C)(C)C)[C@@H]1Cc2cc3cc(OC4CC(OC5CC(O)C(O)C(C)O5)C(O)C(C)O4)c(C)c(O)c3c(O)c2C(=O)[C@H]1OC1CC(OC2CC(OC3CC(C)(O)C(O)C(C)O3)C(O)C(C)O2)C(O)C(C)O1 (some centres undefined) | 7.17% (active) | -5.01% (active) | 12.9% | -77.9% (active) | 43.1% | -52.7% (active) | 22.2% | 24.8% | 73.2% | 7.2% (active) | -79.7% (active) | -69.8% (active) | 3.71% (active) | 3.56% (active) | -63.9% (active) | -5.55% (active) | -62.7% (active) |
| Cn1cc(-c2ncnc3ccc(-c4cnc(Cl)c(NS(C)(=O)=O)c4)cc23)c2ccccc21 | 15.9% | 14.5% | 31% | 12.8% | 15.4% | -18.1% (active) | -24.3% (active) | 21.1% | 20.6% | -23.9% (active) | 4.5% (active) | 7.19% (active) | 21.3% | 7.57% (active) | 20.3% | 17.7% | 25.3% |
| Cc1cnc(Nc2ccc(OCCN3CCCC3)cc2)nc1Nc1cccc(S(=O)(=O)NC(C)(C)C)c1 | -11.4% (active) | -33.8% (active) | 3.89% (active) | 7.41% (active) | 26.3% | -86.8% (active) | -11.8% (active) | 28.2% | 30.5% | 12.5% | -0.344% (active) | 13.5% | -21.3% (active) | 0.924% (active) | 1.03% (active) | -25.9% (active) | 5.75% (active) |
| C#Cc1cccc(Nc2ncnc3cc4c(cc23)OCCOCCOCCO4)c1 | 53.5% | 70% | 53.9% | 60.4% | 63.2% | -17% (active) | 15.2% | 40.9% | 58.5% | 33% | 50.3% | 24.6% | 84.7% | 56.1% | 64.7% | 97.9% | 53% |
| CCN(CC)CCN1C(=O)c2cccc3c(-c4ccc5c(c4)ncn5C4CCCCC4)ccc(c23)C1=O | -14% (active) | -33% (active) | 25.9% | 36.4% | 32.9% | 21.2% | 28.4% | 44.8% | 21.8% | -9.17% (active) | 4.57% (active) | 17% | 11.2% | -7% (active) | -66.1% (active) | 36.7% | 24.3% |
| Cc1cc(C(=O)NOCCO)c(Nc2ccc(I)cc2F)n(C)c1=O | 71.3% | 78.8% | 67.9% | 20.3% | 71.3% | 57.3% | 28% | 106% | 76.2% | 103% | 85.7% | 35.4% | 24.8% | 94.7% | 15.2% | -16.6% (active) | 28.4% |
